Laboratory results: the supplement of paper PMC4466140

B1: unnamed (peptide)
chain: TPRLSLPRLPNKHHW

biological target: AgAbp1; experiment: SPOT peptide array binding signal intensity (averaged, normalized) (arbitrary units (background-subtracted, floor 0; scale differs between SH3 domains)); higher = stronger binding of the SH3 domain to the peptide
In short: (§1)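 Binding signal refers to normalized, background-subtracted spot intensity averaged over replicates, expressed in arbitrary units that differ between domains. GST-fused SH3 domains from four yeast species were incubated at 10 μg/ml overnight at 4°C on cellulose membranes of synthetic 15-mer peptides with cysteines replaced by serines. Bound protein was detected with anti-GST antibody, an HRP anti-mouse secondary and luminol, and quantified with Genespotter.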

Binder	SPOT peptide array binding signal intensity
B1	88

biological target: AgBbc1; experiment: as above
In short: as §1

Binder	SPOT peptide array binding signal intensity
B1	1.5

biological target: AgBem1-D1; experiment: as above
In short: as §1

Binder	SPOT peptide array binding signal intensity
B1	≤ 0

biological target: AgBzz1-D1; experiment: as above
In short: as §1

Binder	SPOT peptide array binding signal intensity
B1	12.5

biological target: AgBzz1-D2; experiment: as above
In short: as §1

Binder	SPOT peptide array binding signal intensity
B1	23.5

biological target: AgCyk3; experiment: as above
In short: as §1

Binder	SPOT peptide array binding signal intensity
B1	≤ 0

biological target: AgFus1; experiment: as above
In short: as §1

Binder	SPOT peptide array binding signal intensity
B1	15.5

biological target: AgHof1; experiment: as above
In short: as §1

Binder	SPOT peptide array binding signal intensity
B1	685

biological target: AgHse1; experiment: as above
In short: as §1

Binder	SPOT peptide array binding signal intensity
B1	271

biological target: AgLsb1; experiment: as above
In short: as §1

Binder	SPOT peptide array binding signal intensity
B1	1

biological target: AgLsb4; experiment: as above
In short: as §1

Binder	SPOT peptide array binding signal intensity
B1	33.5

biological target: AgMyo5; experiment: as above
In short: as §1

Binder	SPOT peptide array binding signal intensity
B1	≤ 0

biological target: AgNbp2; experiment: as above
In short: as §1

Binder	SPOT peptide array binding signal intensity
B1	26

biological target: AgRvs167; experiment: as above
In short: as §1

Binder	SPOT peptide array binding signal intensity
B1	2.67

biological target: AgSho1; experiment: as above
In short: as §1

Binder	SPOT peptide array binding signal intensity
B1	274

biological target: AgSla1-D1-D2; experiment: as above
In short: as §1

Binder	SPOT peptide array binding signal intensity
B1	7

biological target: AgSla1-D3; experiment: as above
In short: as §1

Binder	SPOT peptide array binding signal intensity
B1	≤ 0

biological target: CaAbp1-D1; experiment: as above
In short: as §1

Binder	SPOT peptide array binding signal intensity
B1	314

biological target: CaAbp1-D2; experiment: as above
In short: as §1

Binder	SPOT peptide array binding signal intensity
B1	675

biological target: CaBbc1; experiment: as above
In short: as §1

Binder	SPOT peptide array binding signal intensity
B1	30.2

biological target: CaBem1-D1; experiment: as above
In short: as §1

Binder	SPOT peptide array binding signal intensity
B1	≤ 0

biological target: CaBzz1-D1; experiment: as above
In short: as §1

Binder	SPOT peptide array binding signal intensity
B1	≤ 0

biological target: CaBzz1-D2; experiment: as above
In short: as §1

Binder	SPOT peptide array binding signal intensity
B1	34.5

biological target: CaCyk3; experiment: as above
In short: as §1

Binder	SPOT peptide array binding signal intensity
B1	≤ 0

biological target: CaFus1; experiment: as above
In short: as §1

Binder	SPOT peptide array binding signal intensity
B1	50.5

biological target: CaHof1; experiment: as above
In short: as §1

Binder	SPOT peptide array binding signal intensity
B1	1

biological target: CaHse1; experiment: as above
In short: as §1

Binder	SPOT peptide array binding signal intensity
B1	73

biological target: CaLsb1; experiment: as above
In short: as §1

Binder	SPOT peptide array binding signal intensity
B1	≤ 0

biological target: CaLsb4; experiment: as above
In short: as §1

Binder	SPOT peptide array binding signal intensity
B1	70

biological target: CaMyo5; experiment: as above
In short: as §1

Binder	SPOT peptide array binding signal intensity
B1	≤ 0

biological target: CaNbp2; experiment: as above
In short: as §1

Binder	SPOT peptide array binding signal intensity
B1	116

biological target: CaRvs167; experiment: as above
In short: as §1

Binder	SPOT peptide array binding signal intensity
B1	2.83

biological target: CaRvs167-3; experiment: as above
In short: as §1

Binder	SPOT peptide array binding signal intensity
B1	4.75

biological target: CaSho1; experiment: as above
In short: as §1

Binder	SPOT peptide array binding signal intensity
B1	89

biological target: CaSla1-D1-D2; experiment: as above
In short: as §1

Binder	SPOT peptide array binding signal intensity
B1	256

biological target: CaSla1-D3; experiment: as above
In short: as §1

Binder	SPOT peptide array binding signal intensity
B1	1.5

biological target: ScAbp1; experiment: as above
In short: as §1

Binder	SPOT peptide array binding signal intensity
B1	0.5

biological target: ScBbc1; experiment: as above
In short: as §1

Binder	SPOT peptide array binding signal intensity
B1	≤ 0

biological target: ScBem1-D1; experiment: as above
In short: as §1

Binder	SPOT peptide array binding signal intensity
B1	2

biological target: ScBzz1-D1; experiment: as above
In short: as §1

Binder	SPOT peptide array binding signal intensity
B1	≤ 0

biological target: ScBzz1-D2; experiment: as above
In short: as §1

Binder	SPOT peptide array binding signal intensity
B1	16.5

biological target: ScCyk3; experiment: as above
In short: as §1

Binder	SPOT peptide array binding signal intensity
B1	6

biological target: ScFus1; experiment: as above
In short: as §1

Binder	SPOT peptide array binding signal intensity
B1	0.5

biological target: ScHof1; experiment: as above
In short: as §1

Binder	SPOT peptide array binding signal intensity
B1	238

biological target: ScHse1; experiment: as above
In short: as §1

Binder	SPOT peptide array binding signal intensity
B1	216

biological target: ScLsb1; experiment: as above
In short: as §1

Binder	SPOT peptide array binding signal intensity
B1	8

biological target: ScLsb2; experiment: as above
In short: as §1

Binder	SPOT peptide array binding signal intensity
B1	≤ 0

biological target: ScLsb3; experiment: as above
In short: as §1

Binder	SPOT peptide array binding signal intensity
B1	1330

biological target: ScLsb4; experiment: as above
In short: as §1

Binder	SPOT peptide array binding signal intensity
B1	5

biological target: ScMyo3; experiment: as above
In short: as §1

Binder	SPOT peptide array binding signal intensity
B1	≤ 0

biological target: ScMyo5; experiment: as above
In short: as §1

Binder	SPOT peptide array binding signal intensity
B1	≤ 0

biological target: ScNbp2; experiment: as above
In short: as §1

Binder	SPOT peptide array binding signal intensity
B1	62

biological target: ScPex13; experiment: as above
In short: as §1

Binder	SPOT peptide array binding signal intensity
B1	224

biological target: ScRvs167; experiment: as above
In short: as §1

Binder	SPOT peptide array binding signal intensity
B1	3.33

biological target: ScSho1; experiment: as above
In short: as §1

Binder	SPOT peptide array binding signal intensity
B1	764

biological target: ScSla1-D1-D2; experiment: as above
In short: as §1

Binder	SPOT peptide array binding signal intensity
B1	13.5

biological target: ScSla1-D3; experiment: as above
In short: as §1

Binder	SPOT peptide array binding signal intensity
B1	1.75

biological target: SpAbp1-D1; experiment: as above
In short: as §1

Binder	SPOT peptide array binding signal intensity
B1	386

biological target: SpBbc1; experiment: as above
In short: as §1

Binder	SPOT peptide array binding signal intensity
B1	≤ 0

biological target: SpBzz1-D1; experiment: as above
In short: as §1

Binder	SPOT peptide array binding signal intensity
B1	403

biological target: SpBzz1-D2; experiment: as above
In short: as §1

Binder	SPOT peptide array binding signal intensity
B1	0.75

biological target: SpCyk3; experiment: as above
In short: as §1

Binder	SPOT peptide array binding signal intensity
B1	2

biological target: SpHof1; experiment: as above
In short: as §1

Binder	SPOT peptide array binding signal intensity
B1	35

biological target: SpHof1-2; experiment: as above
In short: as §1

Binder	SPOT peptide array binding signal intensity
B1	293

biological target: SpHof1-3; experiment: as above
In short: as §1

Binder	SPOT peptide array binding signal intensity
B1	136

biological target: SpHse1; experiment: as above
In short: as §1

Binder	SPOT peptide array binding signal intensity
B1	416

biological target: SpLsb1; experiment: as above
In short: as §1

Binder	SPOT peptide array binding signal intensity
B1	≤ 0

biological target: SpLsb4; experiment: as above
In short: as §1

Binder	SPOT peptide array binding signal intensity
B1	357

biological target: SpMyo1; experiment: as above
In short: as §1

Binder	SPOT peptide array binding signal intensity
B1	5.5

biological target: SpNbp2; experiment: as above
In short: as §1

Binder	SPOT peptide array binding signal intensity
B1	61

biological target: SpPex13; experiment: as above
In short: as §1

Binder	SPOT peptide array binding signal intensity
B1	5

biological target: SpRvs167; experiment: as above
In short: as §1

Binder	SPOT peptide array binding signal intensity
B1	302

biological target: SpSla1-D1-D2; experiment: as above
In short: as §1

Binder	SPOT peptide array binding signal intensity
B1	7

biological target: SpSla1-D3; experiment: as above
In short: as §1

Binder	SPOT peptide array binding signal intensity
B1	≤ 0
